Experimental findings from PubChem BioAssay (NCI) are described below.

The structures appear in SMILES notation. Compounds without any hit were thinned out: in the full panel of roughly 83,000, 20% have a hit.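 In brief: 96-well plates, 48 h treatment, single concentration, percent growth endpoint.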 Calls of active or inactive are those of the source.

This test concerns CCRF-CEM leukemia. Nature of the test: NCI-60 one-dose screen, 48 h (100 = growth as untreated, 0 = no growth, -100 = all killed). The settings on record: 10 µM unless noted. The procedure: Growth inhibition of the CCRF-CEM human tumor cell line is measured as a screen for anti-cancer activity. Cells are grown in 96 well plates and exposed to the test compound for 48 hours. Compounds are tested at a single concentration, which is 10^-5 M for most compounds. The reported endpoint is percent growth (GI% or GIPRCNT), where numbers from 0 - 100% represent growth inhibition, and numbers from -100% - 0 represent cell death. For example, a value of 40 represents 60% growth inhibition. A value of 0 means no net growth occurred over the course of the experiment. A value of -40 indicates 40% of cells at the beginning of the experiment died by the end of the experiment. A value of -100 means all cells are dead at the end of the experiment.
NCI-60 Human Tumor Cell Lines Screen was performed using the standard one-dose NCI protocol, which is described in more detail at https://dtp.cancer.gov/discovery_development/nci-60/default.htm.
Compounds with GIPRCNT values below 10 were considered active. Activity score was based on GIPRCNT using the following formula: […]
Score is 0 for GIPRCNT values of 100 or above, 50 for GIPRCNT values of 0, and 100 for GIPRCNT values of -100.
For the compound `N=C(N)c1ccc(-c2ccc(-c3ccc(Cl)c(Cl)c3)o2)nc1`, the growth was 2.34% (active). With `Cc1cc(N(CCCNc2ccnc3cc(Cl)ccc23)Cc2ccccn2)nc(N2CCOCC2)n1`, the growth is 86% (inactive).

Regarding `CN1C(=O)CCC(N2C(=O)c3cccc(NCCOCCOCCNC(=O)c4cc5c(o4)C(=O)c4ccccc4C5=O)c3C2=O)C1=O` (stereo not given), the growth is 18.4% (inactive). As to `CCc1cc(Cc2cc(CC)cc(C(C)(C)C)c2O)c(O)c(C(C)(C)C)c1`, the growth is 12.9% (inactive).

`CC(=O)NCC(=O)Nc1ccc(-c2nnc3ccccn23)nc1.CC(=O)NCC(=O)Nc1ccc(-c2nnc3ccccn23)nc1.[Pt+2]`: the growth is 93.3% (inactive). In the case of `CC(=O)Nc1cccc(C2=CC(c3ccc(C)cc3)n3ncnc3N2)c1` (stereo not given) it was 110% (inactive); in that of `CN(C)c1ccc2cc(-c3ccccc3F)c(N)nc2c1`, 45.7% (inactive); in that of `O=C1C2=C(CCN(Cc3ccccc3)C2)N2CCN=C2N1Cc1ccc(F)cc1F`, 56.7% (inactive). In the case of `CCNCCNc1cc(-c2ccc(C(=O)OC)cc2)c(C#N)c2nc3ccccc3n12` it was -3.88% (active); in that of `N#Cc1cnn2c(-c3ccc(Cl)cc3)nc(NCCc3ccccc3)nc12`, 96.4% (inactive); in that of `CCCCNC(=O)c1cc(NCc2cc(O)ccc2O)ccc1O`, 8.3% (active). In the case of `Cc1nc(Nc2ccccn2)sc1C(=O)/C=C/c1ccc(Br)cc1` it was 31.1% (inactive); in that of `CCCCn1c(=O)[nH]c(N)c(C(c2ccc(F)cc2)c2c(N)[nH]c(=O)n(CCCC)c2=O)c1=O`, 58% (inactive). Consider `N=C(N)c1ccc(-c2ccc(/C=C/c3ccccc3)s2)cc1`, for which the growth is 1.58% (active).

Take `C=C(CNCCc1ccc(O)cc1)[C@@H]1CC[C@]2(COC3CCCCO3)CC[C@]3(C)[C@H](CC[C@@H]4[C@@]5(C)CCC(NCCO)C(C)(C)[C@@H]5CC[C@]43C)[C@@H]12` (stereo not given in full): the growth was -51.1% (active). The result for `CO/C(=C1/NC(=O)C(Cc2ccc(O)c(Br)c2)N(C)C(=O)C(C)NC(=O)CCC/C=C(\C)CCC(C)OC1=O)c1ccccc1` (stereo not given) reads 0.832% (active). As for `CCCNCC(=O)Nc1ccc(C(=O)OC(C)(C)CC)cc1`, the growth was 104% (inactive). The result for `Cc1nc(Nc2ccc(NC(=S)Nc3ccccc3)cc2)c2ccccc2n1` reads 93.1% (inactive). In the case of `O=C(O)C1C[C@](O)(c2ccc(F)cc2)[C@@H](c2ccc(F)cc2)O1` (stereo not given in full) it was 82.4% (inactive); in that of `COc1ccc(-c2nc3ncccn3c2/C=C/C(=O)c2cc(OC)c(OC)c(OC)c2)cc1`, 1.32% (active); in that of `COc1cccc(-c2nc3sccn3c2-c2ccnc(NCCNS(=O)(=O)c3c(Cl)cccc3Cl)c2)c1`, 31.1% (inactive). For the compound `C=C1C(=O)O[C@H]2[C@H]1CC/C(COC(=O)NCc1ccc(Cn3c(=O)sn(CCCCl)c3=O)cc1)=C\CC[C@@]1(C)O[C@@H]21`, the growth is -38% (active). The result for `O=C(CC12CC3CC(CC(C3)C1)C2)NCCOCCOCCNC(=O)c1cc2c(o1)C(=O)c1ccccc1C2=O` reads 12.6% (inactive); that for `O=C1C=CC(=Nc2cc(Br)c(O)c(Br)c2)C=C1`, 7.46% (active); that for `COc1cccc(-c2cnco2)c1OCc1c(C)c(COc2c(OC)cccc2-c2cnco2)c(C)c(COc2c(OC)cccc2-c2cnco2)c1C`, 94.5% (inactive). Turning to `Cn1cc(-c2ccc3nc(-c4ccc(CC(=O)Nc5cc(C(C)(C)C)no5)cc4)cnc3c2)cn1`, the growth was 45.9% [30 µM] (inactive). With `COc1cc(NC(=O)c2cc(O)c(CC=C(C)C)c(O)c2)cc2c1O[C@]1(C)CC[C@@H](O)C(C)(C)[C@H]1C2`, the growth was 13% (inactive). In the case of `COc1cc(C(=O)Nc2cc(O)c(CC=C(C)C)c(O)c2)cc2c1O[C@]1(C)CC[C@@H](O)C(C)(C)[C@H]1C2` it was 2.18% (active); in that of `COc1ccc(Oc2nc(Nc3ccc(N4CCOCC4)nc3)ncc2NC(=O)c2cc(OC)cc(OC)c2)cc1`, 64.2% (inactive). In the case of `O=C1CSC(c2ccccc2O)N1c1nnc(Cn2cnnc2)o1` (stereo not given) it was 23% (inactive); in that of `COc1ccc(C2CC(c3cnccn3)=NN2)cc1OC` (stereo not given), 75.2% (inactive). In the case of `COc1ccc(/C(C)=C(\c2ccc(Cl)cc2)c2ccc(OCCN(C)C)cc2)cc1F` it was 40.2% (inactive); in that of `CCOc1ccc(S(=O)(=O)c2ccc(C)cc2)c2c1no[n+]2[O-]`, 75.7% (inactive). Consider `CC(=O)Nc1nccs1`, for which the growth was 96.4% (inactive). Consider `O=c1[nH]c(=O)n(C2CC(O)C(CO)O2)cc1CO` (stereo not given), for which the growth is 79.8% (inactive). In the case of `OC(c1cccc(OCc2ccccc2)c1)c1nnc(-c2ccccc2)o1` (stereo not given) it was 75.7% (inactive); in that of `Nc1nc(Nc2ccc(Cl)cc2)nn1S(=O)(=O)c1ccc(-c2ccc(F)cc2)cc1`, 95.1% (inactive). The result for `Cn1ccc(Cc2cnc(N)s2)n1` reads 100% (inactive); that for `CCC(=O)OC1=C(C)SC2=NC(c3ccc(Cl)c(Cl)c3)=CC(c3cc(OC)c(OC)c(OC)c3)N21` (stereo not given), 90.7% (inactive). The result for `COc1ccc(Cn2cnc3cc(C(=O)Nc4cccc5ccccc45)ccc32)c(OC)c1` reads 12.6% [30 µM] (inactive).
